# PubChem BioAssay AID651661 (Broad Institute, 2012)
# Several values for one entry are separate records, joined by “and”; a condition that tells them apart may be missing. Equal entries are not always repeated. Among all 350,000 compounds or so, about 2,300 (0.66%) were called active.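 How the source made its calls: active means mean inhibition of at least 50% after viability correction, with every replicate also passing that limit; inconclusive means mean reaches 50% but only one of two replicates passes; inactive means the rest.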 The full list was thinned out, with actives kept by preference. Some structures have more than one record in an assay (separate samples or runs), and their calls can disagree.
# Assay: blockers of EWS/Fli transcriptional output – A673 cells, NR0B1 luciferase, luminescence, MLPCN library, primary screen (AID 651661);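 further: firefly luciferase signal divided by Alamar Blue viability fluorescence both relative to DMSO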
# Details: A673 NR0B1-luciferase reporter, viability-normalised; at 12.6 µM; stronger effect = higher value
row,Compound,inhibition
1,COc1ccc(-c2cc(NC=O)c3ncc(-c4cccc(C(=O)N(C)C)c4)n3c2)c(OC)c1,8.25% (inactive)
2,C[C@@H](NC(=O)C[C@H]1C[C@@H]2c3cc(NC(=O)c4ccc5c(c4)OCO5)ccc3O[C@@H]2[C@@H](CO)O1)c1ccccc1,2.79% (inactive)
3,COc1cccc(NC(=O)C[C@@H]2CC[C@H]3[C@@H](COc4ccc(NC(=O)C5CCC5)cc4C(=O)N3C)O2)c1,-3.34% (inactive)
4,COc1ccc(C#Cc2ccc3c(c2)[C@]2(C(=O)N3)[C@H](c3ccccc3OCCO)N3[C@H](c4ccccc4)[C@H](c4ccccc4)OC(=O)[C@H]3[C@@H]2C(=O)N2CCCCCCC2)cc1,7.03% (inactive)
5,CN(C)C(=O)[C@@H]1[C@@H](CO)[C@@H]2Cn3c(ccc(-c4ccncc4)c3=O)[C@H]1N2C(=O)NC1CCCC1,-5.42% (inactive)
6,C[C@@H](O)C#Cc1ccc([C@H]2[C@H]3CN(C(=O)c4ccc5c(c4)OCO5)CCCCN3[C@H]2CO)cc1,-9.79% (inactive)
7,Brc1ccc2ncnc(NCc3cccnc3)c2c1,-8.78% (inactive)
8,N#Cc1cccc(-c2ccc(C3[C@H]4CNC[C@@H]3N4S(=O)(=O)c3ccc(-c4ccccc4)cc3)cc2)c1 (stereo partly drawn),3.68% (inactive) and -7.87% (inactive)
9,O=c1cc(-c2ccccc2)[nH]c2cc(F)ccc12,54.2% (active)
10,C[C@H](O)C#Cc1ccc2c(c1)O[C@H](CN(C)C(=O)C1CCCCC1)[C@@H](C)CN([C@H](C)CO)S2(=O)=O,2.27% (inactive)
11,CN1C(=O)c2cc(NC(=O)C3CC3)ccc2OC[C@@H]2O[C@H](CC(=O)NCC3CCCCC3)CC[C@@H]21,6.23% (inactive)
12,O=C(CCl)N(Cc1cccc([N+](=O)[O-])c1)c1cccc(Cl)c1,60% (active)
13,CNC[C@H]1Oc2ccc(N(C)C)cc2CC(=O)N([C@@H](C)CO)C[C@@H]1C,14.1% (inactive)
14,O=C(N[C@H]1CC[C@H](CCNS(=O)(=O)c2ccc(F)cc2)O[C@H]1CO)c1cccnc1,-0.681% (inactive)
15,CN(C)CCCNC(=O)C[C@H]1CC[C@H]2[C@@H](COC[C@H](O)CN2CC2CCCCC2)O1,-0.386% (inactive)
16,Cc1cc(=O)c2ccc(NC(=O)c3ccccc3)cc2[nH]1,9.56% (inactive)
17,COc1cccc(OC)c1C(=O)NC(=S)Nc1ccc(N2CCOCC2)c(Cl)c1,-7.45% (inactive)
18,COc1cccc2c1C(=O)c1c(O)c3c(c(O)c1C2=O)CC(O)(C(C)=NNC(=O)c1ccc(Cl)c(Cl)c1)CC3OC1CC(N)C(O)C(C)O1 (stereo not drawn),63.6% (active)
19,Cc1ccccc1-c1ccc([C@H]2[C@@H](CO)N3C(=O)CN(C(=O)c4ccncc4)C[C@H]23)cc1,0.78% (inactive)
20,COc1ccc(CNC(=O)C[C@@H]2C=C[C@@H](NC(=O)c3ccc4c(c3)OCO4)[C@@H](CO)O2)cc1,-0.519% (inactive)
21,COc1ccc2c3c(n(C)c2c1)[C@@H](CO)N(C(=O)c1ccccn1)CC31CN(C)C1,2.95% (inactive)
22,C[C@@H]1CN([C@H](C)CO)C(=O)Cc2cc(NC(=O)C3CCCCC3)ccc2O[C@H]1CN(C)S(=O)(=O)c1ccc(Cl)cc1,4.11% (inactive)
23,C[C@@H]1CN([C@H](C)CO)C(=O)Cc2cc(NC(=O)Nc3cccc4ccccc34)ccc2O[C@@H]1CN(C)Cc1ccc(C(F)(F)F)cc1,-4.39% (inactive)
24,COC(c1ccccc1)(c1ccccc1)C(Oc1nc(C)cc(C)n1)C(=O)O (stereo not drawn),3.9% (inactive)
25,COC(=O)C[C@@H]1CC[C@@H]2[C@H](COc3ccc(NC(=O)Nc4cccc(F)c4)cc3C(=O)N2C)O1,33.6% (inactive)

row,Compound,inhibition
1,C[C@@H]1CCCCO[C@@H](CN(C)C(=O)NC2CCCCC2)[C@@H](C)CN([C@H](C)CO)C(=O)c2cc(NC(=O)CCCCCC(=O)Nc3ccccc3N)ccc2O1,-0.378% (inactive)
2,C[C@H](O)C#Cc1ccc2c(c1)O[C@@H](CN(C)CC1CCCC1)[C@H](C)CN([C@@H](C)CO)S2(=O)=O,-1.43% (inactive)
3,C[C@H]1CN([C@@H](C)CO)C(=O)c2cccc(NS(=O)(=O)c3ccc(F)cc3)c2O[C@@H]1CN(C)C,1.9% (inactive)
4,Cc1ccccc1S(=O)(=O)Nc1ccc2c(c1)C(=O)N(C)[C@@H]1CC[C@@H](CC(=O)O)O[C@@H]1CO2,2.06% (inactive)
5,COc1cc(/C=C(/NC(=O)c2ccc(Cl)cc2Cl)C(=O)O)cc(OC)c1OC,11.1% (inactive)
6,NC1=CC(=O)C(=O)c2cccnc21,57.3% (active)
7,COc1cccc(S(=O)(=O)N2C[C@@H]3N[C@H](C2)C3c2ccc(-c3cccc(C(=O)N(C)C)c3)cc2)c1 (stereo partly drawn),10.3% (inactive) and 3.54% (inactive)
8,CCCCCCCCn1c2c(c(=N)c3c1CCC3)CCCC2,55.8% (active)
9,COc1ccccc1S(=O)(=O)N1C[C@@H]2N[C@H](C1)C2c1ccc(-c2cccc(C)c2)cc1 (stereo partly drawn),61.1% (active) and 2.71% (inactive)
10,C[C@@H]1CN([C@@H](C)CO)C(=O)Cc2cc(NC(=O)CCCCCC(=O)Nc3ccccc3N)ccc2O[C@H]1CN(C)C(=O)Nc1ccc(C(F)(F)F)cc1,8.79% (inactive)
11,COc1ccc(S(=O)(=O)Nc2ccc3c(c2)C(=O)N([C@H](C)CO)C[C@@H](C)[C@H](CN(C)C(=O)Nc2ccc4c(c2)OCO4)O3)cc1,0.75% (inactive)
12,CCCNC(=O)N1CC2(C1)[C@@H](c1ccccc1)[C@@H](CO)N2C(=O)CC1CC1,2.39% (inactive)
13,N#Cc1ccc(-c2ccc([C@H]3[C@H](CO)N4C(=O)CN(C(=O)Cc5ccccc5)C[C@@H]34)cc2)cc1,-6.19% (inactive)
14,O=C(C1CCOCC1)N1CC(=O)N2[C@H](CO)[C@H](c3ccc(C#Cc4cccc(F)c4)cc3)[C@H]2C1,3.5% (inactive)
15,CC(C)CNC(=O)C(=O)Nc1ccc(N(C)C)cc1,-41.5% (inactive)
16,C[C@@H]1CN([C@H](C)CO)C(=O)c2cc(NC(=O)Nc3ccccc3)ccc2O[C@@H](C)CCCCO[C@H]1CN(C)Cc1ccc(C(F)(F)F)cc1,71.6% (active)
17,CCS(=O)(=O)N1CC2(C1)CN(S(=O)(=O)c1ccccc1)[C@H](CO)c1c2c2ccc(OC)cc2n1C,-5.22% (inactive)
18,COCC(=O)Nc1ccc2c(c1)C(=O)N(C)[C@@H]1CC[C@@H](CC(=O)NCC(F)(F)F)O[C@H]1CO2,-7.87% (inactive)
19,Cc1ccc(CS(=O)(=O)c2ncc(Cl)c(C(=O)Nc3nnc(C)s3)n2)cc1,67.7% (active)
20,COc1ccc(-c2ccccc2[C@@H]2[C@@H](C#N)N(C(=O)NC3CCCC3)[C@H]2CO)cc1,4.32% (inactive)
21,CCC(=O)N(C)C[C@H]1Oc2cc(C#CCOC)ccc2S(=O)(=O)N([C@H](C)CO)C[C@H]1C,-9.57% (inactive)
22,CCC(=O)N1C[C@H](C)[C@@H](OC)CN(C)C(=O)c2cc(NC(=O)c3cnccn3)ccc2OC[C@@H]1C,2.51% (inactive)
23,COC(=O)C[C@H]1CC[C@H]2[C@@H](COc3ccc(NC(=O)Nc4cccc(F)c4)cc3C(=O)N2C)O1,-0.36% (inactive)
24,CCn1c(/C=N/NC(=O)c2ccc(OC)cc2)nc2ccccc21,75.2% (active)
25,Cc1ccc(-c2cn3cc(C)ccc3n2)cc1,66.7% (active)

row,Compound,inhibition
1,CCOC(=O)c1c(NC(=O)CSc2nccc(=O)[nH]2)sc(C)c1C,1.69% (inactive)
2,COc1ccc(/C=C/c2noc(-c3ccccc3OC(C)=O)n2)cc1,6.55% (inactive)
3,CCC(=O)N1CC(=O)N2[C@@H](CO)[C@H](c3ccc(C#CC4CCCC4)cc3)[C@@H]2C1,56.6% (active)
4,Cc1noc(C)c1NC(=O)N(C)C[C@@H]1Oc2ccc(NC(=O)CCN3CCOCC3)cc2CC(=O)N([C@H](C)CO)C[C@@H]1C,-3.43% (inactive)
5,O=C(C1CC(=O)N(C2CCCCC2)C1)N1CCN(c2ccccc2)CC1 (stereo not drawn),2.44% (inactive)
6,Cc1nnc(NC(=O)CSc2nccn2-c2cccc(C)c2C)s1,60.5% (active)
7,COC(=O)Cc1[nH]n(-c2nc3ccccc3s2)c(=O)c1C(C)=Nc1ccc(OC)cc1,67.1% (active)
8,COc1cc(Cn2c3ccc(NC(=O)CC(C)c4ccccc4)cc3c(=O)n2C)ccc1F (stereo not drawn),11% (inactive)
9,CCN(CC)CCCNC(=O)c1cc2c(=O)[nH]c3ccc(C)cc3c2s1,7.57% (inactive)
10,CN1CCN(C(=O)C[C@H]2CC[C@H]3[C@H](COc4ccc(NC(=O)C5CC5)cc4C(=O)N3C)O2)CC1,0.362% (inactive)
11,Cc1ccc(S(=O)(=O)NC[C@H]2CC[C@@H]3[C@@H](CN3Cc3ccccc3C(=O)O)O2)cc1,4.08% (inactive)
12,O=C(C[C@H]1C[C@H]2c3cc(NC(=O)c4ccc5c(c4)OCO5)ccc3O[C@H]2[C@@H](CO)O1)NCc1cccc(F)c1,-0.435% (inactive)
13,CCC(=O)Nc1ccc(Nc2nc(Cl)nc(Nc3ccc(NC(=O)CC)cc3)n2)cc1,7.36% (inactive)
14,C[C@H]1CN([C@@H](C)CO)S(=O)(=O)c2ccc(C#Cc3ccncc3)cc2O[C@@H]1CN(C)C(=O)Nc1ccc2c(c1)OCO2,55.5% (active)
15,C/C=C/c1ccc(C2[C@H]3CNC[C@@H]2N3Cc2cccc(F)c2)cc1 (stereo partly drawn),4.29% (inactive)
16,C=CCOc1ccc(/C=C2\SC(=S)N(CCC(=O)O)C2=O)cc1,78.5% (active)
17,Nc1c(C(=O)Nc2ccc3c(c2)OCCO3)nnn1Cc1ccccc1,-100% (inactive)
18,O=C(C[C@H]1C[C@H]2c3cc(NC(=O)C4CCC4)ccc3O[C@H]2[C@@H](CO)O1)NCc1ccc(Cl)cc1,-0.922% (inactive)
19,CC(=O)Nc1ccc2nc(NC(=O)CS(=O)(=O)c3ccc(F)cc3)sc2c1,-3.37% (inactive)
20,Cc1ccc(-c2cc(=O)c3ccc(F)cc3[nH]2)cc1,-5.43% (inactive)
21,CCCC#Cc1ccc2c(c1)O[C@H](CN(C)C(=O)C1CCCCC1)[C@H](C)CN([C@H](C)CO)S2(=O)=O,9.13% (inactive)
22,C[C@@H]1CN([C@H](C)CO)C(=O)c2cc(NC(=O)Nc3ccc4c(c3)OCO4)ccc2O[C@@H](C)CCCCO[C@@H]1CN(C)Cc1ccc2c(c1)OCO2,11.6% (inactive)
23,C[C@H]1CN([C@@H](C)CO)C(=O)Cc2cc(NS(=O)(=O)c3ccccc3)ccc2O[C@H]1CN(C)Cc1ccc(C(=O)Nc2ccccc2N)cc1,-7.96% (inactive)
